Assay [1] has as its target Gonadotropin-releasing hormone receptor (Homo sapiens) (UniProt P30968). The assay can be described thus: Human gonadotropin-releasing hormone receptor (GnRHR) small molecule agonists, calcium flux assay in GnRHR-HEK293 cells (AID 1920063). Further: nearly all actives have a fitted effect of over 35% in size. The method, boiled down: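 Tox21-format agonist screen using human GnRHR-expressing HEK293 cells and a fluorescent calcium dye; kinetic 3-min fluorescence reading after compound addition, 15-point concentration series run in triplicate.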

Assay [2] deals with KiSS-1 receptor (Homo sapiens) (UniProt Q969F8). Kind of assay: Human kisspeptin (KISS1R) small molecule agonists, calcium flux assay in KISS1R-HEK293 cells (AID 1920064; active means well fitted activation curve with a large enough effect in the repeat runs). The gist of the method:
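Intracellular calcium mobilization in KISS1R-HEK293 cells was recorded by fluorescence (Ex/Em 480/540) for 3 min following compound addition to cells pre-loaded 1 h with calcium dye.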

The nature of assay [3]: G protein-coupled receptor (GPCR) small molecule agonists, calcium flux assay: HEK293 wild type cell line counter screen (AID 1920065). The method, boiled down:
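In this agonist-mode screen, ATP is the positive control and DMSO the vehicle. Cells grow 18 h before a 1 h dye incubation at 37 C; signal is taken at Ex/Em 480/540 over 3 min.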

Assay [4] in a line: p53 small molecule agonists, cell-based qHTS assay with human liver microsomes (AID 1963577).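 Further: p53 response element beta-lactamase reporter cells with liver microsomes plus NADPH.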 The gist of the method:
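Metabolically competent format: test substances, human liver microsomes and NADPH (both 0.5 mg/mL final) incubated with p53RE-bla cells 16 h at 37 C. Beta-lactamase reporter signal then quantified by fluorescence.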

The nature of assay [5]: p53 small molecule agonists, cell-based qHTS assay with human liver microsomes: qHTS cell viability counter screen (AID 1963579). Further: nearly all actives have a fitted effect of over 45% in size. The method, boiled down: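 Tox21 library compounds, delivered from DMSO stocks, were tested on p53RE-bla cells together with 0.5 mg/mL human liver microsomes and 0.5 mg/mL NADPH (final) over 16 h at 37 C; CellTiter-Glo luminescence served as the cytotoxicity measure.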

Assay [6] is described as follows: p53 small molecule agonists, cell-based qHTS assay with rat liver microsomes: qHTS cell viability counter screen (AID 1963580). Further: nearly all actives have a fitted effect of over 45% in size. The method, boiled down:
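p53RE-bla HCT-116 cells were exposed 16 h at 37 C to compounds with rat liver microsomes (0.5 mg/mL) and NADPH (0.5 mg/mL). Viability was measured in the same wells as ATP content by CellTiter-Glo luminescence.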

Assay [7] in a line: p53 small molecule agonists, cell-based qHTS assay: qHTS cell viability counter screen (AID 1963581). Further: nearly all actives have a fitted effect of over 45% in size. The gist of the method: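 Compounds are pinned onto HCT-116 p53RE-bla cells and left 16 h at 37 C. Following the reporter FRET read, ATP is quantified by CellTiter-Glo luminescence after 30 min at room temperature.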
Assay [8] is described as follows: p53 small molecule agonists, cell-based qHTS assay (AID 1963582; active means well fitted activation curve with a large enough effect in the signal ratio in the repeat runs, not every such curve was filed as active; the % refers to the signal ratio). The gist of the method:
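Agonist activity was scored from beta-lactamase FRET fluorescence in p53RE-bla cells treated 16 h at 37 C with compounds in DMSO, substrate incubation being 2 h at room temperature.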

Assay [9] concerns the target 5-hydroxytryptamine receptor 2A (Homo sapiens) (UniProt P28223). The assay can be described thus: 5-hydroxytryptamine receptor 2A (HTR2A) small molecule antagonists, cell-based qHTS assay (AID 1963586). Further: nearly all actives have a fitted effect of over 45% in size. The gist of the method:
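Antagonist-mode intracellular calcium assay: DOI (4 nM) added after 5 min compound pre-incubation at room temperature to dye-loaded HTR2A-CHO cells. Fluorescence followed for 3 min, sampled every second.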

For assay [10] the target is unchanged. The assay can be described thus: 5-hydroxytryptamine receptor 2A (HTR2A) small molecule agonists, cell-based qHTS assay (AID 1963587). Further: nearly all actives have a fitted effect of over 30% in size. The gist of the method:
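CHO cells stably expressing human HTR2A, plated 18 h, loaded with calcium dye 1 h at 37 C. Agonist mode: compounds added and intracellular calcium fluorescence recorded kinetically for 2 min at 1 sec intervals.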

Assay [11] addresses Muscarinic acetylcholine receptor M1 (Homo sapiens) (UniProt P11229). Kind of assay: Cholinergic receptor muscarinic 1 (CHRM1) small molecule antagonists, cell-based qHTS assay (AID 1963588). Further: nearly all actives have a fitted effect of over 40% in size. Further: potency means the concentration at half of the fitted maximal effect. The gist of the method: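 CHRM1-CHO calcium-flux assay, antagonist mode. Cells were seeded 18 h, dye-loaded 1 h at 37 C and given compound for 5 min at RT, then acetylcholine was added at 50nM. FDSS fluorescence was read 3 min; 15 concentrations, three runs.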

For assay [12] the target is unchanged. Kind of assay: Cholinergic receptor muscarinic 1 (CHRM1) small molecule agonists, cell-based qHTS assay (AID 1963589). Further: nearly all actives have a fitted effect of over 35% in size. The method, boiled down:
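Stable CHRM1-CHO cells (human receptor) were incubated 18 h, dye-loaded for 1 h at 37 C and exposed to test compounds for agonist activity, with calcium-dependent fluorescence followed kinetically.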

Assay [13] is described as follows: cAMP Responsive Elements (CRE) small molecule antagonists, cell-based qHTS assay (AID 1963591; active means well fitted inhibition curve with a large enough effect in the signal ratio in the repeat runs, not every such curve was filed as active; the % refers to the signal ratio). The gist of the method:
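qHTS in CRE-bla HEK 293T cells: compound in DMSO, then 0.25 uM NKH477 (final), 3 h at 37 °C/5% CO2; beta-lactamase FRET read-out after 2 h substrate incubation.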

Assay [14] deals with D(2) dopamine receptor (Homo sapiens) (UniProt P14416). Kind of assay: Dopamine D2 receptor (DRD2) small molecule antagonists, cell-based qHTS assay (AID 1963595; active means well fitted inhibition curve with a large enough effect in the signal ratio in the repeat runs, with a control signal flat; the % refers to the signal ratio). The method, boiled down: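 Readout: HTRF cAMP, cAMP-d2 competing with cellular cAMP for anti-cAMP cryptate, read after 1 h. Cells: DRD2-HEK293. Conditions: 0.1 mM Ro20-1724, 12 nM quinpirole, 200 nM NKH477, 30 min RT.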

Assay [15] can be described thus: p53 small molecule agonists, cell-based qHTS assay with rat liver microsomes (AID 1963578). The gist of the method:
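Each plate received p53RE-bla cells, then compound, then rat liver microsomes and NADPH (both 0.5 mg/mL final). Plates were held 16 h at 37 C, and beta-lactamase activity was detected with LiveBLAzer over 2 h.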

The nature of assay [16]: cAMP Responsive Elements (CRE) small molecule agonists, cell-based qHTS assay (AID 1963590). The method, boiled down: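 FRET-based beta-lactamase readout (LiveBLAzer B/G, 2 h RT) quantified CRE activation in HEK 293T CRE-bla cells after 3 h treatment with DMSO-dissolved compounds.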
Assay [17] has as its target Beta-2 adrenergic receptor (Homo sapiens) (UniProt P07550). The assay can be described thus: Adrenergic beta2 receptor (ADRB2) small molecule antagonists, cell-based qHTS assay (AID 1963592). Further: series mostly up to about 92 µM; nearly all actives have a fitted effect of over 50% in size. The method, boiled down:
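Cells (CHO, stable ADRB2 overexpression) incubated 18-20hr at 37C; compounds added from DMSO; agonist mix (1nM isoproterenol, 100uM IBMX, 25uM Ro-20-1724) added; 0.5hr RT; d2-cAMP and anti-cAMP-cryptate added; 1hr RT; 665/615 nm read.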

For assay [18] the target is unchanged. Kind of assay: Adrenergic beta2 receptor (ADRB2) small molecule agonists, cell-based qHTS assay (AID 1963593).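 Further: CHO cells stably overexpressing human ADRB2.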 The gist of the method: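 CHO cells stably over-expressing ADRB2 were plated overnight at 37C, then dosed with compounds plus a stimulation mix containing 100uM IBMX and 25uM Ro-20-1724 for 0.5hr at room temperature. cAMP was measured by HTRF competition, 1hr.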

The target in assay [19] is D(2) dopamine receptor (Homo sapiens) (UniProt P14416). The assay can be described thus: Dopamine D2 receptor (DRD2) small molecule agonists, cell-based qHTS assay (AID 1963594). Further: nearly all actives have a fitted effect of over 35% in size. The method, boiled down: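 HEK293 cells stably expressing human DRD2, pre-treated with PDE inhibitor Ro20-1724 (0.1 mM final) and compound 10 min at room temperature, then stimulated with NKH477 (200nM […]) for 30 min. cAMP read by HTRF (665/620 nm).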

Inconclusive results are not listed. Calls of active or inactive are those of the source. Unless noted, the call rests on the fitted dose curve.

Chain of Muscarinic acetylcholine receptor M1 (Homo sapiens) (P11229 whole entry, looked up): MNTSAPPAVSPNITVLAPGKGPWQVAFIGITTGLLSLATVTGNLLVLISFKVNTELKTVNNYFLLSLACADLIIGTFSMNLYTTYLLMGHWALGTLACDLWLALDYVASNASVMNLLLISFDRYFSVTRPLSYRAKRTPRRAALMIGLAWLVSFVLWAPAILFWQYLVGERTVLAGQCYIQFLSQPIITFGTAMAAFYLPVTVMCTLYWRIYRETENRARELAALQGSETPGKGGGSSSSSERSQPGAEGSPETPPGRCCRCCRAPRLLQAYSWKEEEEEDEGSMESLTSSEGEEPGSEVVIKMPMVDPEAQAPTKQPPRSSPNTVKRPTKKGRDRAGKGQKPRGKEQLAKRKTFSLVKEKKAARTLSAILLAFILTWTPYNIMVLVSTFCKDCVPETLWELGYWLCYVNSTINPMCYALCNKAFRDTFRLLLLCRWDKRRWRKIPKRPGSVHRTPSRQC
Chain of D(2) dopamine receptor (Homo sapiens) (P14416 whole entry, looked up): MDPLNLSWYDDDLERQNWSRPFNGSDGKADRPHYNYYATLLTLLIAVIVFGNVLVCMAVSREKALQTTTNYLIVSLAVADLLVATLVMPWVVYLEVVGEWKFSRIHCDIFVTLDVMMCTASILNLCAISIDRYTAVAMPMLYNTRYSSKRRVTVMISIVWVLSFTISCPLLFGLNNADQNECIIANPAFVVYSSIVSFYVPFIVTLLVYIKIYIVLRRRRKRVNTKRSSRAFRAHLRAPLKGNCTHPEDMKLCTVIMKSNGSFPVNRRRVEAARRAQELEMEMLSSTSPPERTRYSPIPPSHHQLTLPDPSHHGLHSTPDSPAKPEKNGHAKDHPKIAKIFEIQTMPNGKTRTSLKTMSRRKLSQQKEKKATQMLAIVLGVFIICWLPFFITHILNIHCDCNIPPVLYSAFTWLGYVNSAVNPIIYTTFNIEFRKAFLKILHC
Chain of 5-hydroxytryptamine receptor 2A (Homo sapiens) (P28223 whole entry, looked up): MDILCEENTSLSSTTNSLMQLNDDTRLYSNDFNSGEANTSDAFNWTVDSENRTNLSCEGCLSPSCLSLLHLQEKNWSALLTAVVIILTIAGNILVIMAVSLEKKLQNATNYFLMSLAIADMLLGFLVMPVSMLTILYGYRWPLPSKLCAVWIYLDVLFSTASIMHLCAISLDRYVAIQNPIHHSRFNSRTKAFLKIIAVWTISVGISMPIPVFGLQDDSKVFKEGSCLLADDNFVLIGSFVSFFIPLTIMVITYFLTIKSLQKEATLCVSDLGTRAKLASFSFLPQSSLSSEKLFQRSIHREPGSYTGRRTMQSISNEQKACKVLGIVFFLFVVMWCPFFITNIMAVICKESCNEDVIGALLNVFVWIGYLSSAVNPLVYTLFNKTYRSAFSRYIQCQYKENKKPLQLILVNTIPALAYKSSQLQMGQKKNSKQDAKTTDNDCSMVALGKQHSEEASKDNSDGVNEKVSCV
Chain of KiSS-1 receptor (Homo sapiens) (Q969F8 whole entry, looked up): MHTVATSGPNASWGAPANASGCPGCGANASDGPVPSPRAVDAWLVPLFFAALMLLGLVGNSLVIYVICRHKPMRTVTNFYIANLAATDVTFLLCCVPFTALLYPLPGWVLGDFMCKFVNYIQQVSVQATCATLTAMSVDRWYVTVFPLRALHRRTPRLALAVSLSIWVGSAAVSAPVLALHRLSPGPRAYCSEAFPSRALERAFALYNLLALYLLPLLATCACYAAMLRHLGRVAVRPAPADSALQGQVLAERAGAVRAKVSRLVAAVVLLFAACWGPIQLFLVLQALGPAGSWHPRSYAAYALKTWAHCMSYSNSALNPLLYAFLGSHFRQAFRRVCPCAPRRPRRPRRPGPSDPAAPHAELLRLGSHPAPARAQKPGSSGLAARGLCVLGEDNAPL
Chain of Beta-2 adrenergic receptor (Homo sapiens) (P07550 whole entry, looked up): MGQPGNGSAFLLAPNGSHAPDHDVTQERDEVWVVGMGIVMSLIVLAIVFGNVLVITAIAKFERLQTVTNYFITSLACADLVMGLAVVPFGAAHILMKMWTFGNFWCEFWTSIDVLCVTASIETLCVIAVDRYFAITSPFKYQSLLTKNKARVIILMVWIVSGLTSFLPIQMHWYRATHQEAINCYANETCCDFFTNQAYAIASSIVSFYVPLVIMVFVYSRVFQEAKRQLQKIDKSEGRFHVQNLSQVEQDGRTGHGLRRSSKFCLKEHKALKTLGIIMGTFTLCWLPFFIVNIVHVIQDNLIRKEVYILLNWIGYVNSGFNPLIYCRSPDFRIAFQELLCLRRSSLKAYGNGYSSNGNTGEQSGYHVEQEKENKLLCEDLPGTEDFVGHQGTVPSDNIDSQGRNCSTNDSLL
Chain of Gonadotropin-releasing hormone receptor (Homo sapiens) (P30968 whole entry, looked up): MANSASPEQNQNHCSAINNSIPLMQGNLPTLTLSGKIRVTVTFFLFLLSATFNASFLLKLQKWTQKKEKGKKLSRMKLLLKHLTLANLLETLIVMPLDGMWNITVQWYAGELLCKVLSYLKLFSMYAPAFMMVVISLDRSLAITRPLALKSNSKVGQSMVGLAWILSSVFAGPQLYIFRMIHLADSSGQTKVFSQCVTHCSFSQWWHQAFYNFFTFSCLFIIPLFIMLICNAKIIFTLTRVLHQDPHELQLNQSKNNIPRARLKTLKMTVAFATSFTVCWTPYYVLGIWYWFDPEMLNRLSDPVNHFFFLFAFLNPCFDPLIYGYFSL

Take `CCCCCCCCCCCCCCCC(=O)OC/C=C(C)/C=C/C=C(C)/C=C/C1=C(C)CCCC1(C)C`: the Potency result in assay [1], in assay [2], in [3], in [4], in assay [5] and in assay [6] was “inactive” throughout. Also, the Potency entry in assay [7], in [8], in assay [9], in [10], in [11] and in assay [12] was “inactive” in each case. Besides, the Potency entry in assay [13] and in assay [14] was “inactive” throughout.
For the compound `Cc1ccc(NC(=O)c2ccc(CN3CCN(C)CC3)cc2)cc1Nc1nccc(-c2cccnc2)n1`, the Potency result in assay [1], in assay [2], in assay [3], in assay [15], in assay [6] and in [7] was “inactive” throughout. Further, the Potency entry in assay [8], in [16], in [17], in assay [18] and in [14] was “inactive” each time.
Turning to `CCCOC(=O)c1c(Cl)c(Cl)c(Cl)c(Cl)c1C(=O)OCCC`, the Potency entry in assay [1], in assay [2], in assay [3], in assay [4], in [5] and in [6] was “inactive” throughout. Moreover, the Potency entry in [7], in assay [9], in assay [10], in [11], in assay [12] and in assay [16] was “inactive” each time. The Potency result in assay [13], in assay [17], in assay [18], in [19] and in assay [14] was “inactive” throughout.
Consider `COc1ccc(CCN(C)CCCC(C#N)(c2ccc(OC)c(OC)c2)C(C)C)cc1OC` (stereo unspecified), for which the Potency entry in assay [1], in assay [2], in [3], in assay [6], in assay [7] and in assay [17] was “inactive” each time. Besides, the Potency result in assay [19] and in [14] was “inactive” throughout.
On to `COc1cc(Cc2cnc(N)nc2N)cc(OC)c1OC`, for which the Potency entry in [1], in assay [2], in assay [3], in assay [7], in assay [8] and in assay [9] was “inactive” in each case. Also, the Potency entry in assay [10], in assay [11], in [12], in [16], in assay [13] and in [17] was “inactive” throughout. For the same compound, the Potency entry in [18], in assay [19] and in [14] was “inactive” each time.
`Cc1ccc(O)c([C@H](CCN(C(C)C)C(C)C)c2ccccc2)c1`: the Potency result in assay [1], in assay [2], in assay [3], in assay [15], in assay [5] and in assay [6] was “inactive” in each case. Also, the Potency entry in [8], in [9], in assay [12], in [16], in assay [13] and in assay [17] was “inactive” in each case. Further, the Potency entry in assay [18], in [19] and in assay [14] was “inactive” throughout. The Potency in [11] was 32.6 nM (active).
As to `CSc1ccc(C=O)cc1`, the Potency result in assay [1], in assay [2], in [3], in assay [5], in assay [6] and in [7] was “inactive” each time. In addition, the Potency entry in [9], in assay [10], in assay [11], in assay [12], in [13] and in assay [17] was “inactive” in each case. The Potency result in [19] and in assay [14] was “inactive” each time.
Consider `CC(C)CCOC(=O)c1ccc(N(C)C)cc1`, for which the Potency entry in assay [1], in [2], in assay [3], in assay [15], in assay [5] and in assay [6] was “inactive” throughout. The Potency entry in assay [7], in assay [8], in assay [10], in assay [11], in assay [12] and in assay [16] was “inactive” in each case. Moreover, the Potency result in assay [13], in assay [17], in assay [19] and in [14] was “inactive” throughout.

For the origin of these results see PubChem BioAssay (Tox21).
